Measured values published in the supplement of paper PMC12645437, “Orthogonal IMiD-Degron Pairs Induce Selective Protein Degradation in Cells” (ACS Chemical Biology, 2025).
Over roughly 8,300 sequences, “log2 fold change of degron read counts, EGFP-low vs EGFP+ sorted cells (limma voom), compound-induced degradation” has its median near -1.1; the highest 2% begin near 3.2. For the sample, the highest values were picked, then their nearest neighbours and some sequences at random.

T1: CRBN, Q96SW2
T1 chain: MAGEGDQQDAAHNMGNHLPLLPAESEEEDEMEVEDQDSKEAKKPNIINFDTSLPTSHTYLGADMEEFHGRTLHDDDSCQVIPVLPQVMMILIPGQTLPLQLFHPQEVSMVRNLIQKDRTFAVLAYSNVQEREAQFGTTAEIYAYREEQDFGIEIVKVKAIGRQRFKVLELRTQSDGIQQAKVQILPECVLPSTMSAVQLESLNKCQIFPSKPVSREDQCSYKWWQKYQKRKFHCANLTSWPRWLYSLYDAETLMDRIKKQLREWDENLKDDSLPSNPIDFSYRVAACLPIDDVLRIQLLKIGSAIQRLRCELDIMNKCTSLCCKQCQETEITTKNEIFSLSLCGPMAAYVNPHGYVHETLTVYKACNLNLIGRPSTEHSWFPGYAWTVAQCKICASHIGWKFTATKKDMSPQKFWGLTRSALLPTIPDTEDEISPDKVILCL


Molecular target: T1, CRBN, Q96SW2
Assay: log2 fold change of degron read counts, EGFP-low vs EGFP+ sorted cells (limma voom), compound-induced degradation; higher = more compound-induced degradation of the degron-EGFP fusion; degrons are variants of IKZF1/3 zinc finger 2; compound dose not given here
Settings: Jurkat, 18 h
[1] = compound: compound 19 (5-tert-butyl-thalidomide)
[2] = compound: compound 22 (5-morpholino-thalidomide)
[3] = compound: compound 33 (diphenyl IMiD analogue)
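Further: pooled lentiviral library of zinc finger degron-EGFP fusions in mCherry-positive Jurkat cells, FACS-sorted after compound exposure, with degron abundance counted by next-generation sequencing.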

| Sequence | log2 fold change of degron read counts [1] | log2 fold change of degron read counts [2] | log2 fold change of degron read counts [3] | log2 fold change of degron read counts (compound: thalidomide) |
| --- | --- | --- | --- | --- |
| FICNQCGHNFTQKGNLLRHIKL [46F_47I_49N_50Q_52G_53H_54N_55F_67L_, Q9UKT9] | -2.7 | -3.24 | -2.97 | -2.3 |
| FICNQCGHQFTQKGNLLRHIKL [46F_47I_49N_50Q_52G_53H_54Q_55F_67L_, Q9UKT9] | -3.84 | -3.33 | -2.9 | -3.11 |
| FNCEICGAFFTQKGNLLRHIKL [46F_47N_49E_50I_52G_53A_54F_55F_67L_, Q9UKT9] | 0.798 | -1.38 | -0.734 | -1.26 |
| FACNICGAGFTQKGNLLRHIKL [46F_47A_49N_50I_52G_53A_54G_55F_67L_, Q9UKT9] | 1.91 | 0.962 | -0.444 | -0.984 |
| FWCEICGRHFTQKGNLLRHIKL [46F_47W_49E_50I_52G_53R_54H_55F_67L_, Q9UKT9] | 0.466 | 0.665 | 0.0348 | -0.898 |
| FNCPICGRMFTQKGNLLRHIKL [46F_47N_49P_50I_52G_53R_54M_55F_67L_, Q9UKT9] | -0.587 | -0.626 | -0.159 | -0.181 |
| FGCNQCGHNFTQKGNLLRHIKL [46F_47G_49N_50Q_52G_53H_54N_55F_67L_, Q9UKT9] | -2.02 | -2.05 | -2.04 | -1.85 |
| LLCPICGFHCTQKGNLLRHIKL [46L_47L_49P_50I_52G_53F_54H_55C_67L_, Q9UKT9] | -0.42 | 0.0892 | 1.25 | 1.51 |
| FICPICGHFFTQKGNLLRHIKL [46F_47I_49P_50I_52G_53H_54F_55F_67L_, Q9UKT9] | -1.6 | -2.08 | -1.13 | -1.31 |
| LGCPICGFTCTQKGNLLRHIKL [46L_47G_49P_50I_52G_53F_54T_55C_67L_, Q9UKT9] | 3.65 | 2.87 | 1.97 | 1.36 |
| LECPICGFTCTQKGNLLRHIKL [46L_47E_49P_50I_52G_53F_54T_55C_67L_, Q9UKT9] | 1.1 | 0.00767 | 2.64 | 3.38 |
| LWCPICGFTCTQKGNLLRHIKL [46L_47W_49P_50I_52G_53F_54T_55C_67L_, Q9UKT9] | 3.24 | 3.71 | 3.05 | 2.09 |
| LYCPICGFTCTQKGNLLRHIKL [46L_47Y_49P_50I_52G_53F_54T_55C_67L_, Q9UKT9] | 3.6 | 3.63 | 2.97 | 2.63 |
| LECEICGFTCTQKGNLLRHIKL [46L_47E_49E_50I_52G_53F_54T_55C_67L_, Q9UKT9] | 0.26 | -0.872 | 1.66 | 2.87 |
| LQCNQCGFICTQKGNLLRHIKL [46L_47Q_49N_50Q_52G_53F_54I_55C_67L_, Q9UKT9] | -2.79 | -2.4 | -2.23 | -0.473 |
| FVCNQCGRTFTQKGNLLRHIKL [46F_47V_49N_50Q_52G_53R_54T_55F_67L_, Q9UKT9] | -2.81 | -2.9 | -2.85 | -2.6 |
| FACDQCGAIFTQKGNLLRHIKL [46F_47A_49D_50Q_52G_53A_54I_55F_67L_, Q9UKT9] | -1.3 | -2.79 | -2.17 | -2.61 |
| FECEICGHHFTQKGNLLRHIKL [46F_47E_49E_50I_52G_53H_54H_55F_67L_, Q9UKT9] | -3.57 | -3.77 | -3.12 | -3.14 |
